# From PubChem BioAssay (Tox21)
# A number with no mark means an inactive call. Activity calls are given as the source filed them. Calls follow the shape of the dose curve; as a rule, active = well fitted curve in the direction sought with a large enough effect in the repeat runs; inconclusive = weak or mixed curves; inactive = flat fitted curve, though single readings scatter.
# Test: qHTS assay to test for compound auto fluorescence at 590 nm (red) in HepG2 cells (AID 720674)
# Settings: HepG2 autofluorescence, red 540/590 nm, 1 h; series mostly up to 91.3 µM; fluorescence, relative to Rose Bengal: at the top concentration
# In short: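 Intrinsic compound fluorescence in the red window (Ex/Em 540/590 nm) is measured in attached HepG2 cells exposed for 1 hr, DMSO vehicle as baseline, benchmarked to Rose Bengal sodium.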
# % is scaled to controls: 0 for no effect and ±100 for the full control effect.
Compound,"fluorescence, relative to Rose Bengal",outcome
CCC1(CCC(C)C)C(=O)NC(=O)NC1=O,0.107%,
C=CCN1C[C@H](C)N([C@H](c2ccc(C(=O)N(CC)CC)cc2)c2cccc(OC)c2)C[C@H]1C,0.604% [at 46 µM],
O=C(NC(=O)c1cc(F)c(F)cc1Cl)Nc1cc(F)ccc1N1CCC(C(=O)O)CC1,0.211% [at 46 µM],
[Cl-].[Cl-].[Hg+2],,inactive
CC(=O)OC(c1ccccc1)C(Cl)(Cl)Cl (stereo not drawn),0.0836%,
Cc1ncc(C[n+]2csc(CCO)c2C)c(N)n1,,inactive
CN1CC[C@]23c4c5ccc(O)c4O[C@H]2[C@@H](O)C=C[C@H]3[C@H]1C5,0.262%,
Nc1c(Br)cc(Br)c2c1C(=O)c1ccccc1C2=O,-0.0013% [at 18.6 µM],
CCC(C)(C)O,0.251%,
CC(C)(C)N(NC(=O)c1ccc(Cl)cc1)C(=O)c1ccccc1,0.0891%,
O=[N+]([O-])c1cc(Cl)c(Cl)cc1Cl,-0.167%,
CN(C)c1ccc(N=O)cc1,,inactive
CC1(C)[C@H](C(=O)O[C@H](C#N)c2cccc(Oc3ccccc3)c2)[C@@H]1C=C(Br)Br,,inactive
CC(=O)NNc1ccccc1,0.11%,
CCCN(CCOc1c(Cl)cc(Cl)cc1Cl)C(=O)n1ccnc1,,inactive
Nc1ccccc1C(=O)OCCc1ccccc1,,inactive
O=C(O)COc1cc(Cl)c(Cl)cc1Cl,,inactive
NP(N)(=O)NC(=O)c1ccc(F)cc1,0.0056% [at 46 µM],
CN1C(=O)CN=C(c2ccccc2)c2cc([N+](=O)[O-])ccc21,0.0836% [at 46 µM],

Compound,"fluorescence, relative to Rose Bengal",outcome
O=S(=O)(c1ccccc1)c1ccccc1,0.144%,
CCNC(=O)NC(=O)/C(C#N)=N/OC,-0.0453%,
O=C(O)CCCOc1ccc(Cl)cc1Cl,,inactive
C[Si](Cn1cncn1)(c1ccc(F)cc1)c1ccc(F)cc1,,inactive
C[C@]12C=CC3=C4CCC(=O)C=C4CC[C@H]3[C@@H]1CC[C@@H]2O,0.087%,
FC(Cl)(Cl)C(F)(Cl)Cl,0.178% [at 95.7 µM],
O=C(O)C(F)(F)C(F)(F)C(F)(F)C(F)(F)C(F)(F)C(F)(F)C(F)(F)C(F)(F)F,0.276%,
CCC1(C2=NCCN2)Cc2ccccc2O1 (stereo not drawn),0.151% [at 46 µM],
O=C(O)C(O)C(O)C(=O)O (stereo not drawn),0.0668%,
Nc1ccc2c(c1)Cc1ccccc1-2,-0.156%,
CC(Oc1cc(Cl)c(Cl)cc1Cl)C(=O)O (stereo not drawn),0.0039%,
CN1C[C@H](C(=O)N[C@]2(C)O[C@@]3(O)[C@@H]4CCCN4C(=O)[C@H](Cc4ccccc4)N3C2=O)C=C2c3cccc4[nH]cc(c34)C[C@H]21,,inactive
C=C(C)C(=O)OCCCCOC(=O)C(=C)C,-0.0332%,
Cc1ccc(N)c(C)c1,,inactive
COP(=O)(OC)OC(Br)C(Cl)(Cl)Br (stereo not drawn),,inactive
CC[N+]1(CCOC(=O)C(O)(c2ccccc2)c2ccccc2)CCCCC1,-0.327% [at 46 µM],
O=CC=O,,inactive
C[CH2][Hg][S]c1ccccc1C(=O)O,,inactive
O=P(OCC(Br)CBr)(OCC(Br)CBr)OCC(Br)CBr (stereo not drawn),,inactive
